TRHR ag = qHTS for Small Molecule Agonists and Allosteric Enhancers of Human TRH Receptor: Primary Screen for Agonists; activation, % at 2 µM; TRHR cells, calcium flux fluo-8, FDSS agonist mode; AID 493084, 2011; hit rate 0.18% among 360,000; note: 0% is about no effect
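Steps: seed TRHR cells overnight; add fluo-8 no-wash Ca dye, RT 30 min–1.5 h; record 10 s baseline; pin-transfer compounds; monitor fluorescence 1 cycle/s for the agonist window. Calcium increases flag candidate agonists.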
TRHR PAM = qHTS for Small Molecule Agonists and Allosteric Enhancers of Human TRH Receptor: Primary Screen for Enhancers; hit rate 0.66% among 360,000; TRHR cells, fluo-8 calcium fluorescence, EC20 TRH enhancement; AID 493056, 2011; enhancement, % at 2 µM; Thyrotropin-releasing hormone receptor (Homo sapiens), P34981; in the data active = enhancement above about 30%; note: 0% is about no effect
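Enhancer read-out: after compound pinning and an initial kinetic agonist-mode read, an EC20 of TRH (10 nM final) was injected and fluo-8 calcium signal (Ex 480/Em 530) followed at 1 s/cycle for 100 cycles in TRHR-expressing cells.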
D1 PAM = Potentiators of Human D1 Dopamine Receptor: qHTS | HEK293 TREx D1 cells, calcium flux, dopamine EC20 potentiation | hit rate 0.036% among 360,000 | potentiation, % at 10 µM | D(1A) dopamine receptor (Homo sapiens), P21728 | AID 504651, 2011; in the data active = potentiation above about 30%; note: 0% is about no effect
Target sequence (P21728 whole entry, looked up): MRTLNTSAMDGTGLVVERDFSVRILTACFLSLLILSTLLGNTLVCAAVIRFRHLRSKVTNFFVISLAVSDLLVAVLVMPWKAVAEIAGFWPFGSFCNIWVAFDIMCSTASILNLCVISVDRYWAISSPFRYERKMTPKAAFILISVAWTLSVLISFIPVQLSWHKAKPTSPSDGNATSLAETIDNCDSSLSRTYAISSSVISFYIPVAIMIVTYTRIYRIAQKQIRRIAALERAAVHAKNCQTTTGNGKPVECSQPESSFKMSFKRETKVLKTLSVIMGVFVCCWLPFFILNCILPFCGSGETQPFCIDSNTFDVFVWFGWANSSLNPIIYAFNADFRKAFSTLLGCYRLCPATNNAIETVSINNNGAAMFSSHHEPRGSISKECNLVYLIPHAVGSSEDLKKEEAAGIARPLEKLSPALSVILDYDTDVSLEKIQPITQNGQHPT
D1 agonist = Allosteric Agonists of the Human D1 Dopamine Receptor: qHTS; HEK293 T-REx D1 cells, calcium flux, agonist mode; activation, % at 2 µM; AID 504660, 2011; hit rate 1% among 360,000; note: 0% is about no effect
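Inducible HEK293 T-REx D1 cells, force-coupled to calcium signalling, were plated at 4000 cells/well with tetracycline and held overnight at 30 C. After no-wash calcium dye loading, compound-evoked calcium rise over 180 s flagged agonists.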
Glioma ERSR ind = qHTS for Inducers of the Endoplasmic Reticulum Stress Response (ERSR) in Human Glioma: qHTS | AID 602332, 2012 | hit rate 0.02% among 420,000 | U87-MG GRP78 promoter luciferase reporter, 16 h | Potency, µM, for the others: at the highest dose activation, most hits filed as activators; active = well fitted activation curve with a large enough effect; note: potency is the fitted concentration of half-maximal effect; series mostly up to about 76 µM; % of control where 0% means no effect; nearly all actives have a fitted effect of over 35% in size
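ERSR induction read as luciferase luminescence (Bright-Glo, 10 min at room temperature) in stably transfected human U87-MG glioma cells exposed to compounds for 16 h, using GRP78 as sensor.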
D1 antagonist = Antagonist of Human D 1 Dopamine Receptor: qHTS. HEK293 TREx D1 cells, calcium flux, dopamine EC80; hits give low values. hit rate 3.2% among 360,000. AID 504652, 2011. D(1A) dopamine receptor (Homo sapiens), P21728. activity change, negative = inhibition, % at 10 µM; in the data active = activity change below about -30%; note: % is set by controls: 0 for no effect and ±100 for the full control effect
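Tetracycline-induced HEK293 T-REx cells with force-coupled D1 receptor were loaded with a no-wash calcium dye. Compound was added after a 10 s baseline and read kinetically for 180 s; EC80 dopamine was then added and calcium flux followed another 180 s.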
Numbers without * were called inactive; / = no result shown; ! = not confirmed by another sample. Compounds with a hit are over-represented: about 4% of the library has one in this group of screens. Cut-off read from the data, not from the text of the source, unless noted: active = activation above about 30%; inactive = the rest.

SMILES | TRHR ag | TRHR PAM | D1 PAM | D1 agonist | Glioma ERSR ind | D1 antagonist
CC(C)(C)OC(=O)N1CCCN(C(=O)Nc2ccc(C(F)(F)F)cc2)CC1 | -1 | -9 | -4 | 4 | -4% | -31*
Cc1ccc(-c2c(C(=O)N/N=C/c3cccs3)nnn2-c2nonc2N)cc1 | 9 | 23 | 20 | 76* | -4% | 42
O=C(c1cccnc1)C1CCCN(Cc2ccc3c(c2)CN(C(=O)c2cccs2)CCO3)C1 (stereo not given) | / | / | / | / | -2% | /
CCN1C(=O)[C@H]2[C@H]3CN=C(SCC4CC4)N3[C@@](CC)(C(=O)OC)[C@H]2C1=O | / | / | / | / | -1% | /
O=C(Nc1cccs1)Nc1ccc(F)cc1F | -1 | 1 | 0 | 0 | 0% | -7
N#CCCN(C(=O)COC(=O)c1ccc(S(=O)(=O)N2CCCC2)cc1)c1cccc(Cl)c1 | 1 | -4 | -2 | 31* | -6% | -6
CCN(c1ccccc1)S(=O)(=O)c1ccc(OCc2c(C)noc2C)cc1 | 1 | -1 | -7 | 16 | -3% | -32*
O=C(/C=C/c1ccccc1)Nc1cccc(C(=O)NCCCCc2ccccc2)c1 | / | / | / | / | 5% | /
CCc1cc2c(s1)c1cnn(Cc3ccccc3F)c(=O)c1n2C | 1 | 1 | -1 | 24 | / | 9
Cc1ccc(Nc2nnc(SCC(=O)NC(Cc3c[nH]c4ccccc34)C(=O)O)s2)cc1 (stereo not given) | 0 | 11 | -1 | -2 | -1% | -19
COc1ccc2c(c1)CC(C(=O)NCCN1CCN(c3ccccc3F)CC1)CO2 (stereo not given) | 0 | 8 | -5 | 1 | -1% | -40*
CCOc1ccc(S(=O)(=O)Nc2cccc(OC)c2)cc1 | -1 | -6 | -3 | 18 | -1% | -5
CCOC(=O)C1(CCOc2ccccc2)CCN(Cc2ccc3c(c2)OCCO3)CC1 | 0 | 8 | -2 | 3 | -1% | -43*
C=CCN(CC=C)c1ccc(/C=C/c2ccnc3ccccc23)cc1 | / | / | / | / | 4% | /
CC(=O)c1cccc(NC(=S)NC(=O)Cc2ccc(Cl)cc2)c1 | 6 | 3 | -5 | 63* | -1% | -1
Cc1cc(S(=O)(=O)C(CNC(=O)c2ccc(OC(C)C)cc2)c2cccs2)ccc1F (stereo not given) | 0 | -6 | -1 | 1 | 0% | -74*
COc1ccc(CN2CCOc3c(O)cc(-c4cc(C)c5ccc(F)cc5n4)cc3C2)c(O)c1 | / | / | / | / | -2% | /
COc1cc2cncc(Cc3ccc(Cl)cc3)c2cc1OC | 0 | 1 | 0 | 5 | -3% | -45*
O=C(COc1ccc(/C=N/NC(=O)c2ccncc2)cc1)Nc1ccccc1 | 0 | -7 | -2 | 1 | -3% | -5
[O-][N+]1=c2ccc(Nc3ccccc3)cc2=NC12CCCCC2 | 1 | 1 | -10 | 1 | -10% | -55*
CC(=O)c1c(C)[nH]c(C(=O)Nc2ccc(Cl)c(S(=O)(=O)N(C)C)c2)c1C | 2 | 2 | -19 | 9 | 4% | -50*
CC(C)(C)CC(C)(C)NCC(O)COc1c(F)cc(Br)cc1F (stereo not given) | 2 | 21 | -8 | 39* | -5% | 7
COc1ccc(N2CC(NC(=O)COc3cccc(C)c3)CC2=O)cc1OC (stereo not given) | 0 | -5 | 0 | 33* | -2% | /
CN(CC(=O)Nc1ccc(F)cc1)C(=O)COc1ccccc1Cc1ccccc1 | -1 | -1 | -3 | 23 | -5% | -85*
COc1ccc(-n2c(CNC(=O)c3cccc(OC)c3OC)nnc2SC)cc1 | / | / | / | / | -6% | /
SMILES | TRHR ag | TRHR PAM | D1 PAM | D1 agonist | Glioma ERSR ind | D1 antagonist
Cc1ccc(-c2noc(CCC(=O)NCCN3CCN(Cc4ccccc4)CC3)n2)cc1 | 0 | -10 | -7 | 13 | 0% | -20
CCn1cc(CN2CCC(C(=O)Nc3cccc(-c4cscn4)c3)CC2)cn1 | 0 | 4 | 1 | 2 | -6% | 0
CCOc1ccc(Cl)cc1CNCCCSc1nc(C)cc(C)n1 | -2 | -7 | -7 | 21 | -5% | -38*
CCCCCNCc1ccc(Cl)cc1 | 2 | -4 | 2 | 4 | -7% | -14
CCCCC#CC1C=CC(OC(C)=O)C(COC(C)=O)O1 (stereo not given) | / | / | / | / | 6% | /
CCOC(=O)c1cc2c(N)c(C(=O)c3ccc(Br)cc3)sc2[nH]c1=O | 0 | 35* | -9 | 2 | -5% | 3
O=C(Nc1ccc(F)c(Cl)c1)C1CC(=O)N(Cc2ccco2)C1 (stereo not given) | 0 | 5 | 10 | 2 | -3% | -43*
O=C(/C=C/c1cccs1)N1CCc2ccccc21 | -1 | 1 | -8 | 1 | -8% | -36*
CCN(CC)CCN(C)c1ccc(/C=C/c2ccnc3ccccc23)cc1 | / | / | / | / | 1% | /
COc1ccc(CCC(=O)N2CCc3c([nH]c4ccccc34)C2c2ccc(F)cc2)cc1 (stereo not given) | 0 | 4 | -4 | 5 | -2% | -5
CC1CC1C(=O)OCc1cc(=O)n2cc(Br)ccc2n1 (stereo not given) | 0 | 34* | 9 | 2 | -12% | -9
CC(C)N1CCc2c(sc(NC(=O)c3ccc(S(=O)(=O)N4CCOCC4)cc3)c2C(N)=O)C1 | 10 | 2 | -4 | 2 | -1% | -4
CCOC(=O)Cc1csc(NC(=O)Nc2cccc(Cl)c2)n1 | 0 | -5 | -14 | 15 | 1% | -42*
CCC(=O)Nc1nc2ccc(NC(=O)COc3ccccc3)cc2s1 | -1 | -21 | -4 | 2 | -6% | -72*
O=C(Nc1cc(Cl)cc(Cl)c1)C1CCC(=O)N1Cc1ccccc1Cl (stereo not given) | -1 | 40* | -11 | 27 | -1% | -20
O=S(=O)(c1ccc2c(c1)OCCO2)N1CCN(S(=O)(=O)c2cccc3cccnc23)CC1 | 2 | 1 | -3 | 2 | / | -7
CN(C)CCNC(=O)c1cc2c(s1)-c1ccccc1OC2 | 0 | 19 | -8 | 122* | -2% | -53*
O=C(CSc1cc(Cl)ccc1Cl)NCCCn1ccnc1 | 0 | -5 | / | 4 | -4% | -1
